Results filed as inconclusive are left out. Active and inactive are the calls of the source. Calls come from the whole dose curve; as a rule, active = well fitted inhibition curve with a large enough effect; inconclusive = small, poorly fitted or top-dose-only effect; inactive = no such curve, though single readings can be large or run the other way.
Test system: not listed separately
Assay: qHTS to identify inhibitors of the type 1 interferon - major histocompatibility complex class I in skeletal muscle: primary screen against the NCATS Mechanism Interrogation Plate v5.0 (MIPE) Libary (AID 1347411); note: nearly all actives have a fitted effect of over 65% in size; note: potency is the fitted concentration of half-maximal effect;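 for activity change, negative = inhibition: plate controls were vehicle for no effect and reference inhibitor for full effect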
Conditions: iHSKM cells + IFN-b, HiBiT-tagged MHC-I luminescence, 24 h; series mostly up to 45.8 µM; activity change, negative = inhibition: at the top concentration
Summary of the method: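 Immortalized human C25cl48 myoblasts with HiBit knocked into endogenous HLA-B*08:01 were stimulated with 4.0 ng/ml IFN-beta and exposed to compounds (11-point 1:3 titration, top 46 uM final) for 24 hrs at 37 C; HiBiT lytic luminescence measured.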

| Compound | activity change, negative = inhibition | Potency |
| --- | --- | --- |
| O=c1cc(-c2cccc3c2Sc2ccccc2S3)oc(N2CCOCC2)c1 | -18.2% (inactive) | – |
| N[C@@]1(C(=O)O)CS(=O)(=O)[C@H]2[C@H](C(=O)O)[C@H]21 | 12.6% (inactive) | – |
| Cc1ccc(C(=O)Nc2cccc(C(F)(F)F)c2)cc1Nc1nc(-c2cccnc2)nc2c1cnn2C | – | 33 µM (active) |
| NC(=O)[C@@H](CCC(F)(F)F)N(Cc1ccc(-c2ncon2)cc1F)S(=O)(=O)c1ccc(Cl)cc1 | -19.8% (inactive) | – |
| CCCCCNC(=O)N1CCC(CN(Cc2ccc(Cl)cc2)Cc2ccc([N+](=O)[O-])s2)C1 (stereo not drawn) | -29% (inactive) | – |
| CC1(C)CCC(CN2CCN(c3ccc(C(=O)NS(=O)(=O)c4ccc(NCC5CCOCC5)c([N+](=O)[O-])c4)c(Oc4cnc5[nH]ccc5c4)c3)CC2)=C(c2ccc(Cl)cc2)C1 | -11.8% (inactive) | – |
| CC(C)(C)OC(=O)N[C@H]1CCCCCC=C[C@@H]2C[C@@]2(C(=O)NS(=O)(=O)C2CC2)NC(=O)[C@@H]2C[C@@H](OC(=O)N3Cc4cccc(F)c4C3)CN2C1=O | 5.68% (inactive) | – |
| C=C1C(=O)[C@@]23C(CC[C@@H]1[C@H]2O)[C@@]12CO[C@]3(O)[C@@H](O)[C@@H]1C(C)(C)CC[C@@H]2O (stereo partly drawn) | – | 6.58 µM (active) |
| O=C(O)CCC1CCC(c2cc(F)ccc2F)(S(=O)(=O)c2ccc(Cl)cc2)CC1 (stereo not drawn) | -14.5% (inactive) | – |
| N[C@H](CSC(c1ccccc1)(c1ccccc1)c1ccccc1)C(=O)O | -22.2% (inactive) | – |
| COc1cc2c(cc1OC)CN(CCc1ccc(NC(=O)c3cc(OC)c(OC)cc3NC(=O)c3cnc4ccccc4c3)cc1)CC2 | -0.643% (inactive) | – |
| c1ccc2c(-c3cnn4cc(-c5ccc(N6CCNCC6)cc5)cnc34)ccnc2c1 | – | 7.39 µM (active) |
| O=C(N[C@@H](c1ccccc1)[C@@H]1CCCCN1)c1cccc(C(F)(F)F)c1Cl | -8.49% (inactive) | – |
| Cc1c(NC(=O)c2ccc(C(C)(C)C)cc2)cccc1-c1cn(C)c(=O)c(Nc2ccc(C(=O)N3CCOCC3)cc2)n1 | -11.8% (inactive) | – |
| CN[C@@H](C)C(=O)N[C@H]1CN(C(=O)CC(C)C)CC[C@H]2CC[C@@H](C(=O)NC(c3ccccc3)c3ccccc3)N2C1=O | -13.4% (inactive) | – |
| NC(=O)c1ccc2nc(-c3ccc(Oc4ccc(Cl)cc4)cc3)[nH]c2c1 | -33.6% (inactive) | – |

| Compound | activity change, negative = inhibition | Potency |
| --- | --- | --- |
| O=C(O)c1c(Cl)c(Cl)c(Cl)c(Cl)c1-c1c2cc(I)c(=O)c(I)c-2oc2c(I)c(O)c(I)cc12 | – | 8.29 µM (active) |
| O=C(Nc1cc(Cl)cc2c1[nH]c1cnccc12)c1cccnc1 | -53.1% [at 15.5 µM] (inactive) | – |
| CC(C)C(C)C=CC(C)C1CCC2C3=CC=C4CC(O)CCC4(C)C3CCC21C (stereo not drawn) | -9.76% (inactive) | – |
| O=C(Nc1cccc(Br)c1)c1cccc(S(=O)(=O)N2CCCCCC2)c1 | -13.7% (inactive) | – |
| CCCCCN(C)CCC(O)(P(=O)(O)O)P(=O)(O)O | -11.6% [at 5.1 µM] (inactive) | – |
| COc1cccc2c1CCCC2CCCN1CCN(C2CCCCC2)CC1 (stereo not drawn) | 39.3% (inactive) | – |
| CC(=O)Oc1cc2c(s1)CCN(C(C(=O)C1CC1)c1ccccc1F)C2 (stereo not drawn) | 5.76% (inactive) | – |
| CNC(=O)c1ccc2cc(C3(O)CCn4cncc43)ccc2c1 (stereo not drawn) | 8.29% (inactive) | – |
| C[C@]12CCC3c4ccc(O)cc4CCC3C1CCC2=O (stereo partly drawn) | -27.6% (inactive) | – |
| O=c1cc(N2CCOCC2)oc2c(-c3cccc4c3sc3ccccc34)cccc12 | -9.63% (inactive) | – |
| COCCOC(=O)C1=C(C)NC2=C(C(=O)CC(c3ccccc3OC)C2)C1c1cccc(O)c1 (stereo not drawn) | -21.8% (inactive) | – |
| COCCOc1nc(-c2ccc(Cl)c(Cl)c2)n(-c2ccc(NC(=O)CCl)cc2)n1 | – | 5.23 µM (active) |
| COc1cc(N2CCC(N3CCN(C)CC3)CC2)ccc1Nc1ncnc(Nc2ccccc2S(=O)(=O)C(C)C)n1 | – | 4.15 µM (active) |
| NS(=O)(=O)c1cccc2c1C(=O)c1cccc(O)c1C2=O | – | 0.415 µM (active) |
| O=C(Nc1ccccc1-c1cn2c(CN3CCNCC3)csc2n1)c1cnc2ccccc2n1 | – | 14.7 µM (active) |

Target: Protein phosphatase 1D (Homo sapiens) (UniProt O15297)
Assay: RapidFire Mass Spectrometry qHTS Assay for Modulators of WT P53-Induced Phosphatase 1 (WIP1) (AID 1347424);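 note: amount of dephosphorylated VEPPL-S-QETFS peptide product formed by WIP1; plate controls were DMSO wells for no effect and GSK830371 inhibitor control at 10 µM for full effect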
Conditions: WIP1 dephosphorylation of phosphopeptide, RapidFire MS; series mostly up to 63 µM; activity change, negative = inhibition: at the top concentration
Summary of the method: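 10 nM WIP1 preincubated with compounds 1 hr at room temperature in pH 7.5 Tris buffer with 30 mM MgCl2, 1 mM TCEP; 2 uM VEPPL-pS-QETFS phosphopeptide for 5 min, formic acid quench; dephosphorylated product quantified by RapidFire MS against labelled standard.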

Sequence of Protein phosphatase 1D (Homo sapiens) (O15297 whole entry, looked up): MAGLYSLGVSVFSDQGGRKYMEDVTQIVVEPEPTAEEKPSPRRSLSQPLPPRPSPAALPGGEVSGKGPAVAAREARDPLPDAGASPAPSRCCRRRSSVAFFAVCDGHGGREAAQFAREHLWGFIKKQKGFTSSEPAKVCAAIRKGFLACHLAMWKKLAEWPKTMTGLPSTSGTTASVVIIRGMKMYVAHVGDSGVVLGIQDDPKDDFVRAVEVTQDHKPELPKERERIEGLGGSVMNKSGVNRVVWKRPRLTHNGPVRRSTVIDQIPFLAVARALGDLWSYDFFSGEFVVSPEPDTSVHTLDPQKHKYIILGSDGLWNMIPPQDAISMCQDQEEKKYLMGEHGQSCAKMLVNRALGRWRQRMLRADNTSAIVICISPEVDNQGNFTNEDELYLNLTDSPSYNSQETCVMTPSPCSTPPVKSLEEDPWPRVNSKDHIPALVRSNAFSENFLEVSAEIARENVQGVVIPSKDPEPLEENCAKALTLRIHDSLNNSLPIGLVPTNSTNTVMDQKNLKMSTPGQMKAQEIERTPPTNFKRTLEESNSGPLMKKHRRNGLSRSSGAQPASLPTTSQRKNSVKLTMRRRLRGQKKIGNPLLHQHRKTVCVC

| Compound | activity change, negative = inhibition |
| --- | --- |
| CC(=O)Oc1cc2c(s1)CCN(C(C(=O)C1CC1)c1ccccc1F)C2 (stereo not drawn) | -13.1% (inactive) |
| CC(C)OC(=O)C(C)(C)Oc1ccc(C(=O)c2ccc(Cl)cc2)cc1 | 20.1% (inactive) |
| O=c1[nH]cnc2c1ncn2[C@H]1CC[C@@H](CO)O1 | 0.302% (inactive) |

Test system: not listed separately
Assay: Primary qHTS for inhibitors of La Crosse Virus (LACV) - induced cell death in SH-SY5Y cells (AID 1508616);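 note: top concentration of the series differs between compounds; 0% = infected DMSO wells and 100% = uninfected DMSO wells; higher means more rescue of cells from virus-induced death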
Conditions: SH-SY5Y LACV cytopathicity rescue, ATP luminescence, 6 d; series mostly up to 4.29 µM; activity change: at the top concentration
Summary of the method: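 Luminescent ATP readout (ATPLite 1step, 5 min room temperature) measured rescue from LACV-induced death after 6 days of infection at 0.01 MOI; normalized to infected DMSO wells and uninfected DMSO wells.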

| Compound | activity change |
| --- | --- |
| O=c1c(-c2ccc(O)cc2)coc2cc(O)ccc12 | -23.3% [at 9.63 µM] (inactive) |
| CCCCCN(C)CCC(O)(P(=O)(O)O)P(=O)(O)O | 6.33% [at 9.63 µM] (inactive) |
| CC(=O)Oc1cc2c(s1)CCN(C(C(=O)C1CC1)c1ccccc1F)C2 (stereo not drawn) | 9.02% (inactive) |
| O=c1[nH]cnc2c1ncn2[C@H]1CC[C@@H](CO)O1 | 9.99% (inactive) |

Source: PubChem BioAssay (NCATS)
